Data reported in the supplement of paper PMC11060735.
Counter-ions that a name gives are not always drawn. ± gives the standard deviation of the averaged measurements. Over roughly 1,800 compounds, “GFP- (p16Ink4a-) cell count relative to negative-control wells” has its median near 0.99; the lowest 2% begin near 0.5. The sample as a whole holds a higher share of the lowest values than the screen did.

System: mouse p16Ink4a+/- lung fibroblasts (INKBRITE, bleomycin-injured)
Experiment: GFP- (p16Ink4a-) cell count relative to negative-control wells (fold of vehicle); higher = more p16Ink4a- cells surviving
Settings: 1 µM; 3 days

**Q.** `CN1C(=O)CCS(=O)(=O)C1c1ccc(Cl)cc1` (stereo not given) [Chlomezanone, Chlormezanone] was tested. Which GFP- did it give?
**A.** 1.03

**Q.** For `O=C(O)CNC(=O)c1c(O)c2ccccc2n(Cc2ccccc2)c1=O`, which GFP- is on record?
**A.** 1.07 ± 0.046

**Q.** How did the GFP- turn out when `Oc1nc2ccc(Cl)cc2c(N[C@@H]2CN3CCC2CC3)c1-c1nc2ccccc2[nH]1` was run?
**A.** 0.944

**Q.** How did the GFP- turn out when `CCOC(=O)c1cncn1C(C)c1ccccc1` (stereo not given) [Etomidate] was run?
**A.** 1.09

**Q.** `CNCC(=O)c1ccc(O)c(O)c1` [Adrenolone Hydrochloride] was tested. Which GFP- did it give?
**A.** 1.05

**Q.** Which GFP- does the source give for `C/C(=C\c1csc(C)n1)[C@@H]1C[C@@H]2O[C@]2(C)CCC[C@H](C)[C@H](O)[C@@H](C)C(=O)C(C)(C)[C@@H](O)CC(=O)O1` [Epothilone B, Patupilone] here?
**A.** 1.03

**Q.** For `O=[N+]([O-])/C=C/c1ccc2c(c1)OCO2`, which GFP- is on record?
**A.** 1.03

**Q.** `CCc1c(C(=O)C(N)=O)c2c(OCC(=O)O)cccc2n1Cc1ccccc1` [Varespladib] was tested. Which GFP- did it give?
**A.** 1.27

**Q.** How did the GFP- turn out when `C1=C2CCCN[C@H]2[C@@H]2C[C@H]1[C@H]1CCCCN1C2` [Aloperine] was run?
**A.** 0.98

**Q.** `CCN(CC)C(=O)c1ccc(C2=CC3(CCNCC3)Oc3cccc(O)c32)cc1` was tested. Which GFP- did it give?
**A.** 0.95

**Q.** With `C/C(=C\c1csc(C)n1)[C@@H]1C[C@@H]2O[C@@H]2CCC[C@H](C)[C@H](O)[C@@H](C)C(=O)C(C)(C)[C@@H](O)CC(=O)O1` [Epothilone A] as the compound, how does the GFP- read?
**A.** 0.423

**Q.** For `CCOc1ccccc1-n1c(C(C)N2CCN(C(=O)COc3ccc(Cl)cc3)CC2)nc2ccccc2c1=O` (stereo not given) [Erastin], which GFP- is on record?
**A.** 0.31

**Q.** For `CC[C@@H]1[C@@H](C)O[C@@](O)([C@@H](C)[C@H](O)[C@H](C)[C@H]2OC(=O)/C=C/C=C/[C@H](C)[C@H]([C@@H](C)[C@@H](O)[C@H](C)[C@@]3(O)C[C@@H](O[C@H]4C[C@H](O)[C@H](O)[C@H](C)O4)[C@H](CC)[C@@H](C)O3)OC(=O)/C=C/C=C/[C@H]2C)C[C@H]1O[C@H]1C[C@H](O)[C@H](O)[C@H](C)O1` [Elaiophylin], which GFP- is on record?
**A.** 0.414

**Q.** With `C=C1C[C@@H]2[C@H](CC[C@]3(C)C(=O)CC[C@@H]23)[C@@]2(C)C=CC(=O)C=C12` [Exemestane] as the compound, how does the GFP- read?
**A.** 1.13

**Q.** For `CC(C)[C@]12O[C@H]1[C@@H]1O[C@]13[C@]1(O[C@H]1C[C@H]1C4=C(CC[C@@]13C)C(=O)OC4)[C@@H]2O` [Triptolide], which GFP- is on record?
**A.** 0.366

**Q.** Which GFP- does the source give for `C[C@H]1CCC/C=C/[C@@H]2C[C@H](O)C[C@H]2[C@H](O)/C=C/C(=O)O1` [Brefeldin A] here?
**A.** 0.4

**Q.** With `CCCN1CCO[C@H]2c3cc(O)ccc3OC[C@@H]21` as the compound, how does the GFP- read?
**A.** 1.04

**Q.** For `CC(=O)Nc1ccc(OC[C@](C)(O)C(=O)Nc2ccc([N+](=O)[O-])c(C(F)(F)F)c2)cc1` [Andarine], which GFP- is on record?
**A.** 1

**Q.** How did the GFP- turn out when `Cc1ccc(-n2nccn2)c(C(=O)N2CCN(c3nc4cc(Cl)ccc4o3)CC[C@H]2C)c1` [Suvorexant] was run?
**A.** 1.13

**Q.** With `Cc1sc2c(c1C)C(c1ccc(Cl)cc1)=N[C@@H](CC(=O)Nc1ccc(O)cc1)c1nnc(C)n1-2` as the compound, how does the GFP- read?
**A.** 0.844 ± 0.048

**Q.** For `CCNC(=O)C[C@@H]1N=C(c2ccc(Cl)cc2)c2cc(OC)ccc2-n2c(C)nnc21`, which GFP- is on record?
**A.** 1.04 ± 0.19

**Q.** How did the GFP- turn out when `CO[C@H]1CCC(O[C@H]2C[C@H]([C@]3(C)CC[C@]4(C[C@H](O)[C@@H](C)[C@@H]([C@@H](C)/C=C(\C)C(=O)[C@H](C)C[C@H](C)C(=O)O)O4)O3)O[C@]3(O[C@@H]([C@H]4O[C@@](O)(CO)[C@H](C)C[C@@H]4C)C[C@@H]3C)[C@@H]2C)O[C@@H]1C` (stereo not given in full) [Nanchangmycin] was run?
**A.** 0.412

**Q.** Which GFP- does the source give for `C[C@@H]1CC[C@@]2(OC1)O[C@H]1C[C@H]3[C@@H]4CC=C5C[C@@H](O[C@@H]6O[C@H](CO)[C@@H](O[C@@H]7O[C@@H](C)[C@H](O)[C@@H](O)[C@H]7O)[C@H](O)[C@H]6O[C@@H]6O[C@@H](C)[C@H](O)[C@@H](O)[C@H]6O)CC[C@]5(C)[C@H]4CC[C@]3(C)[C@H]1[C@@H]2C` [Dioscin] here?
**A.** 1.03

**Q.** How did the GFP- turn out when `C[C@@H]1[C@H](O)[C@@H](C)/C=C/C=C/CC/C=C/C=C/C=C/C=C/[C@H](O[C@H]2O[C@@H](C)[C@H](O)[C@@H](N)[C@H]2O)C[C@@H]2O[C@](O)(C[C@@H](O)[C@H](O)CC[C@@H](O)C[C@@H](O)C[C@@H](O)CC(=O)O[C@H]1C)C[C@H](O)[C@H]2C(=O)O` [Nystatin (Fungicidin)] was run?
**A.** 0.951

**Q.** For `C[C@H]1CNCCc2ccc(Cl)cc21` [Lorcaserin], which GFP- is on record?
**A.** 1.02

**Q.** How did the GFP- turn out when `CN(C)[C@@H]1C(=O)C(C(N)=O)=C(O)[C@@]2(O)C(O)=C3C(=O)c4c(O)cccc4[C@@](C)(O)[C@H]3C[C@@H]12` [Tetracycline] was run?
**A.** 1.07

**Q.** For `CC(C)NCC(O)c1ccccc1Cl` (stereo not given) [Clorprenaline], which GFP- is on record?
**A.** 1.02

**Q.** With `CN1[C@@H]2CC[C@H]1C[C@@H](OC(=O)C(CO)c1ccccc1)C2` (stereo not given in full) [Atropine] as the compound, how does the GFP- read?
**A.** 0.843

**Q.** Which GFP- does the source give for `COc1ccc(C(=O)N2CCCC2=O)cc1` [Aniracetam] here?
**A.** 0.968

**Q.** Which GFP- does the source give for `C/C=C(\C)C(=O)N[C@@H](c1ccccc1)[C@@H](O)C(=O)O[C@H]1C[C@@]2(O)[C@@H](OC(=O)c3ccccc3)[C@@H]3[C@]4(OC(C)=O)CO[C@@H]4C[C@H](O)[C@@]3(C)C(=O)[C@H](OC(C)=O)C(=C1C)C2(C)C` [Cephalomannine] here?
**A.** 0.683
